Assay results as given in PubChem BioAssay (Tox21).
Results filed as inconclusive are left out. The source made the active and inactive calls. Unless noted, calls come from the whole dose curve; as a rule, active = well fitted curve in the direction sought with a large enough effect in the repeat runs; inconclusive = weak or mixed curves; inactive = no such curve, though single readings can be large; an effect the other way counts as inactive or inconclusive.

Columns and labels:
[1] = qHTS assay for small molecules that induce genotoxicity in human embryonic kidney cells expressing luciferase-tagged ATAD5 (AID 651632); note: nearly all actives have a fitted effect of over 15% in size
Procedure, shortened: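 Genotoxicity read-out via ATAD5-luciferase: HEK293T cells, 16 hr compound incubation at 37C, Amplite detection.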

[2] = qHTS assay for small molecule agonists of the p53 signaling pathway - cell viability (AID 651633; calls by dose curve;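 note: p53RE-bla HCT reporter cells with a stable beta-lactamase p53 reporter; series mostly up to about 83 µM; nearly all actives have a fitted effect of over 30% in size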)
Procedure, shortened: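 Viability counter-read: CellTiter-Glo luminescence (30 min, room temperature) in the same p53RE-bla plates. These plates had been exposed to compounds for 16 h at 37 C.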

[3] = qHTS assay for small molecules that induce genotoxicity in human embryonic kidney cells expressing luciferase-tagged ATAD5 - cell viability (AID 651634; calls by dose curve; note: nearly all actives have a fitted effect of over 25% in size)
Procedure, shortened: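 Live-cell protease activity (CellTiter-Fluor, fluorescence) indicates viability. HEK293T cells with luciferase-tagged ATAD5; 15.5 hr compound treatment at 37C.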

[4] = qHTS assay for small molecule disruptors of the mitochondrial membrane potential - cell viability (AID 720634; calls by dose curve;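 note: human HepG2 liver cancer cells; series mostly up to about 83 µM; nearly all actives have a fitted effect of over 20% in size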)
Procedure, shortened: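 Human hepatoma HepG2 cells were treated for 1 hr with test chemicals, then given m-MPI dye and CellTiter-Glo. Cell viability reflects luminescence proportional to cellular ATP.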

[5] = qHTS assay for small molecule disruptors of the mitochondrial membrane potential (AID 720635)
Procedure, shortened: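 Mitochondrial membrane potential tracked with Mito-MPS dye, red aggregates (ex 540/em 590 nm) against green monomers (ex 490/em 535 nm). Compound treatment 1 hr at 37C, dye 30 min in HepG2.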

[6] = qHTS assay to test for compound auto fluorescence at 590 nm (red) in HepG2 cells (AID 720674)
Procedure, shortened: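 Red autofluorescence (Ex/Em 540/590 nm, Rose Bengal sodium equivalents) was measured in HepG2 cells, 2,000 per well in MEM plus 10% FBS, plated overnight at 37 C. Readings were taken 1 hr after adding 23 nL compound or DMSO, at 37 C and 5% CO2.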

[7] = qHTS assay to test for compound auto fluorescence at 535 nm (green) in HepG2 cells (AID 720675)
[8] = qHTS assay to test for compound auto fluorescence at 590 nm (red) in HEK293 cells (AID 720679)
Procedure, shortened: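 Red autofluorescence, HEK293 cells: 2,000 cells/well; attach 4-5 hr 37C; add 23 nL cpd or DMSO; incubate o/n 37C 5% CO2; read Ex540/Em590; Rose Bengal sodium reference.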

[9] = qHTS assay to test for compound auto fluorescence at 535 nm (green) in HEK293 cells (AID 720680)
[10] = qHTS assay to test for compound auto fluorescence at 535 nm (green) in HEK293 cell free culture (AID 720682)
Procedure, shortened: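 Steps: dispense DMEM/10% FBS into empty wells; pin in compound or DMSO; measure fluorescence at 485/535 nm. Values are fluorescein equivalents.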

[11] = qHTS assay to test for compound auto fluorescence at 590 nm (red) in HEK293 cell free culture (AID 720683)
Procedure, shortened: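 Red-channel autofluorescence of compounds in culture medium (DMEM, 10% FBS), no cells, measured at 540/590 nm. Rose Bengal sodium is the reference fluorophore for equivalence.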

[12] = qHTS assay to test for compound auto fluorescence at 590 nm (red) in HepG2 cell free culture (AID 720684)
Procedure, shortened: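 Plate contents were MEM with 10% FBS plus test compound or DMSO, no cells. Fluorescence was recorded with 540 nm excitation and 590 nm emission.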

[13] = qHTS assay to test for compound auto fluorescence at 460 nm (blue) in HepG2 cell free culture (AID 720685)
Procedure, shortened: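 Compound (23 nL) or DMSO pinned into cell-free MEM with 10% FBS; blue fluorescence read at 405/460 nm excitation/emission, expressed as auto-fluorescence equivalency to triamterene.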

[14] = qHTS assay to test for compound auto fluorescence at 535 nm (green) in HepG2 cell free culture (AID 720686)
[15] = qHTS assay to test for compound auto fluorescence at 460 nm (blue) in HepG2 cells (AID 720687)
Procedure, shortened: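 Blue-channel autofluorescence (Ex/Em 405/460 nm, triamterene-equivalent) was measured after 1 hr compound exposure at 37 C, 5% CO2. Cells were HepG2, plated overnight at 37 C in MEM plus 10% FBS.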

[16] = qHTS assay to test for compound auto fluorescence at 460 nm (blue) in HEK293 cells (AID 720678)
Procedure, shortened: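 Intrinsic compound fluorescence is recorded in live HEK293 cultures after overnight incubation at 37C, 5% CO2, using excitation 405 nm and emission 460 nm. Values are referenced to triamterene.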

[17] = qHTS assay to test for compound auto fluorescence at 460 nm (blue) in HEK293 cell free culture (AID 720681)
Procedure, shortened: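 Blue fluorescence (Ex 405/Em 460 nm, triamterene-equivalent) was read immediately after pin transfer of compound or DMSO into medium (DMEM, 10% FBS) without cells.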

[18] = qHTS assay for small molecule agonists of the p53 signaling pathway (AID 651631; calls by dose curve; note: nearly all actives have a fitted effect of over 15% in size)
Procedure, shortened: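 HCT-116 p53RE-bla reporter line, 16 h compound treatment at 37 °C, then fluorescence after 2 h with B/G FRET substrate.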

[19] = target: Glucocorticoid receptor (Homo sapiens) (UniProt P04150); assay: qHTS assay to identify small molecule agonists of the glucocorticoid receptor (GR) signaling pathway (AID 720691; active = well fitted activation curve with a large enough effect in the signal ratio in the repeat runs, not every such curve was filed as active; the % refers to the signal ratio)
Sequence of Glucocorticoid receptor (Homo sapiens) (P04150 whole entry, looked up): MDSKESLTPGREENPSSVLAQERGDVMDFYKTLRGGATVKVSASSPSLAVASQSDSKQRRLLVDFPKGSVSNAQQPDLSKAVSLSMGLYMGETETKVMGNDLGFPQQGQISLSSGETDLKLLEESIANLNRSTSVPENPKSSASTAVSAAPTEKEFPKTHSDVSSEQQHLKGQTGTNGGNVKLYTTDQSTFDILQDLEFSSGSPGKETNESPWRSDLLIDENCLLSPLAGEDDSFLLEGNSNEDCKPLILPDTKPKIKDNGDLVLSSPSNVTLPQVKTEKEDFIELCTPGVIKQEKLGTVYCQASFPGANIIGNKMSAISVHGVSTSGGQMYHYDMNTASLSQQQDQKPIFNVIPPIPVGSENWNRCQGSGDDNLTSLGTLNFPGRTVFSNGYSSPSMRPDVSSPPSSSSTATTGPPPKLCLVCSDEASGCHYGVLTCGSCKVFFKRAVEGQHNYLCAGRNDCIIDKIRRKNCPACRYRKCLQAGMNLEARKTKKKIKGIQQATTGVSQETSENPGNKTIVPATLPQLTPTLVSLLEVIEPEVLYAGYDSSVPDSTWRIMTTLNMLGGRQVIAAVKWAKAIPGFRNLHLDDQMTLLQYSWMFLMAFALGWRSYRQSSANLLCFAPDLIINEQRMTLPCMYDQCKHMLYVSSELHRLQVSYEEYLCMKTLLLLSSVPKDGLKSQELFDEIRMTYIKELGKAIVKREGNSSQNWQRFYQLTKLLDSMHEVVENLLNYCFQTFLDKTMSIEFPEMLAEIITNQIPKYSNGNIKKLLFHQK
Procedure, shortened: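 Beta-lactamase reporter activity, read as fluorescence intensity, was measured in GR-bla HeLa cells exposed to compounds for 18 h at 37 C and then loaded with LiveBLAzer B/G FRET substrate for 2 h at room temperature.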

[20] = target: Glucocorticoid receptor (Homo sapiens) (UniProt P04150); assay: qHTS assay to identify small molecule antagonists of the glucocorticoid receptor (GR) signaling pathway (AID 720692; active = well fitted inhibition curve with a large enough effect in the signal ratio in the repeat runs, not every such curve was filed as active; the % refers to the signal ratio)
Procedure, shortened: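 Fluorescence from cleaved LiveBLAzer B/G FRET substrate reports GRE-driven beta-lactamase in HeLa cells; compounds are tested against 5 nM dexamethasone (final) over 18 h at 37 C, substrate incubation 2 h at room temperature.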

Measured: Potency

CCCOC(=O)NCCCN(C)C
not listed: [16] | [17] | [18] | [19] | [20]
inactive: all other assays above

CN1CCCC1=O
not listed: [18] | [19] | [20]
inactive: all other assays above

O=[N+]([O-])c1cc(C(F)(F)F)ccc1Cl
not listed: [1] | [3] | [16]
inactive: all other assays above

COC(=O)/C=C\C(=O)OC
not listed: [5] | [18] | [20]
inactive: all other assays above

NC1CCCCC1N (stereo unspecified)
not listed: [1] | [4] | [5]
inactive: all other assays above

C1CCCNCC1
not listed: [18]
inactive: all other assays above

C=CC(=O)NCOCCCC
not listed: [16] | [17] | [18]
inactive: all other assays above

COc1ccccc1[N+](=O)[O-]
not listed: [18] | [19] | [20]
inactive: all other assays above
